# Many of the other results were omitted from the sample, so the strongest signals are more common in it than they were.
# Key:
# Experiment in all cases: glycan array binding signal (z-score within array); higher = stronger binding
# Conditions in all cases: glycan notation: IUPAC condensed, linker removed
# GalNAc6S(b1-4)GlcNAc = target: GalNAc6S(b1-4)GlcNAc
# Method in brief: (§1)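 Glycan array data were curated from 3228 arrays in the Consortium for Functional Glycomics database and kept only where the protein sequence was available. Glycan names were converted to IUPAC-condensed notation, and columns mapping to the same glycan were averaged. The binding signal is a within-array Z-score, averaged across arrays of the same protein sequence at different concentrations or buffers and across linkers. Negative Z-scores can be read as non-binding.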
# GlcA(b1-3)Gal = target: GlcA(b1-3)Gal
# Method in brief: as §1
# [1] = target: GlcNAc(b1-2)Man(a1-3)[GlcNAc(b1-2)Man(a1-6)]Man(b1-4)GlcNAc(b1-4)[Fuc(a1-6)]GlcNAc
# Method in brief: as §1
# [2] = target: GlcNAc(b1-2)Man(a1-3)[GlcNAc(b1-4)][GlcNAc(b1-2)Man(a1-6)]Man(b1-4)GlcNAc(b1-4)[Fuc(a1-6)]GlcNAc
# Method in brief: as §1
# [3] = target: GlcNAc(b1-3)Gal(b1-4)GlcNAc
# Method in brief: as §1
# [4] = target: GlcNAc(b1-3)Gal(b1-4)GlcNAc(b1-3)Gal(b1-4)GlcNAc(b1-2)Man(a1-3)[GlcNAc(b1-3)Gal(b1-4)GlcNAc(b1-3)Gal(b1-4)GlcNAc(b1-2)Man(a1-6)]Man(b1-4)GlcNAc(b1-4)GlcNAc
# Method in brief: as §1
# [5] = target: GlcNAc(b1-3)[GlcNAc(b1-6)]Gal(b1-4)GlcNAc
# Method in brief: as §1
# [6] = target: Man(a1-3)[Man(a1-6)]Man(a1-6)[Man(a1-2)Man(a1-3)]Man(b1-4)GlcNAc(b1-4)GlcNAc
# Method in brief: as §1
# Man(b1-4)GlcNAc = target: Man(b1-4)GlcNAc
# Method in brief: as §1
# [7] = target: Neu5Ac(a2-3)Gal(b1-3)GalNAc
# Method in brief: as §1
# [8] = target: Neu5Ac(a2-3)Gal(b1-3)GlcNAc(b1-2)Man
# Method in brief: as §1
# [9] = target: Neu5Ac(a2-3)Gal(b1-3)[GlcNAc(b1-6)]GalNAc
# Method in brief: as §1
# Neu5Ac(a2-3)Gal(b1-4)Glc = target: Neu5Ac(a2-3)Gal(b1-4)Glc
# Method in brief: as §1
# [10] = target: Neu5Ac(a2-3)Gal(b1-4)GlcNAc(b1-2)Man(a1-3)[GlcNAc(b1-4)][Neu5Ac(a2-3)Gal(b1-4)GlcNAc(b1-2)Man(a1-6)]Man(b1-4)GlcNAc(b1-4)GlcNAc
# Method in brief: as §1
# [11] = target: Neu5Ac(a2-3)Gal(b1-4)GlcNAc(b1-2)Man(a1-3)[Neu5Ac(a2-3)Gal(b1-4)GlcNAc(b1-2)Man(a1-6)]Man(b1-4)GlcNAc(b1-4)[Fuc(a1-6)]GlcNAc
# Method in brief: as §1
# [12] = target: Neu5Ac(a2-3)Gal(b1-4)GlcNAc(b1-3)Gal(b1-4)GlcNAc
# Method in brief: as §1
# [13] = target: Neu5Ac(a2-3)Gal(b1-4)GlcNAc(b1-3)Gal(b1-4)GlcNAc(b1-3)Gal(b1-4)GlcNAc(b1-2)Man(a1-3)[Neu5Ac(a2-3)Gal(b1-4)GlcNAc(b1-3)Gal(b1-4)GlcNAc(b1-3)Gal(b1-4)GlcNAc(b1-2)Man(a1-6)]GalNAc
# Method in brief: as §1
# [14] = target: Neu5Ac(a2-6)Gal(b1-4)GlcNAc(b1-2)Man
# Method in brief: as §1
# [15] = target: Neu5Ac(a2-6)Gal(b1-4)GlcNAc(b1-2)Man(a1-3)[Neu5Ac(a2-6)Gal(b1-4)GlcNAc(b1-2)Man(a1-6)]Man(b1-4)GlcNAc(b1-4)GlcNAc
# Method in brief: as §1
# [16] = target: Neu5Ac(a2-6)Gal(b1-4)GlcNAc(b1-2)Man(a1-6)Man(b1-4)GlcNAc(b1-4)GlcNAc
# Method in brief: as §1
# [17] = target: Neu5Ac(a2-6)Gal(b1-4)GlcNAc(b1-2)Man(a1-6)[Man(a1-3)]Man(b1-4)GlcNAc(b1-4)GlcNAc
# Method in brief: as §1
# [18] = target: Neu5Ac(a2-6)Gal(b1-4)GlcNAc(b1-3)Gal(b1-4)GlcNAc(b1-3)[Neu5Ac(a2-6)Gal(b1-4)GlcNAc(b1-3)Gal(b1-4)GlcNAc(b1-6)]GalNAc
# Method in brief: as §1
# [19] = target: Neu5Ac(a2-6)Gal(b1-4)GlcNAc(b1-3)Gal(b1-4)GlcNAc(b1-6)[Gal(b1-3)]GalNAc
# Method in brief: as §1
# [20] = target: Neu5Ac(a2-6)Gal(b1-4)GlcNAc6S
# Method in brief: as §1
# [21] = target: Neu5Gc(a2-3)Gal(b1-4)GlcNAc(b1-3)Gal(b1-4)GlcNAc(b1-2)Man(a1-3)[Neu5Gc(a2-3)Gal(b1-4)GlcNAc(b1-3)Gal(b1-4)GlcNAc(b1-2)Man(a1-6)]Man(b1-4)GlcNAc(b1-4)GlcNAc
# Method in brief: as §1
binder,measurement,setting,value
"Protein L(A-C2) (Finegoldia magna), Q51912 (protein) ADEPIDLEKLEEKRDKENVGNLPKFDNEVKDGSENPMAKYPDFDDEASTRFETENNEFEEKKVVSDNFFDQSEHPFVENKEETPETPETDSEEEVTIKANLIFANGSTQTAEFKGTFEKATSEAYAYADTLKKDNGEYTVDVADKGYTLNIKFAGKEKTPEEPKEEVTIKANLIYADGKTQTAEFKGTFEEATAEAYRYADALKKDNGEYTVDVADKGYTLNIKFAGKEKTPEEPKEEVTIKANLIYADGKTQTAEFKGTFEEATAEAYRYADLLAKENGKYTVDVADKGYTLNIKFAGKEKTPEEPKEEVTIKANLIYADGKTQTAEFKGTFAEATAEAYRYADLLAKENGKYTADLEDGGYTINIRFAGKKVDEKPEEKEQVTIKENIYFEDGTVQTATFKGTFAEATAEAYRYADLLSKEHGKYTADLEDGGYTINIRFAGKEEPEETPEKPEVQDGYASYEEAEAAAKEALKNDDVNKSYTIRQGADGRYYYVLSPVEAEEEKPEAQNGYATYEEAEAAAKKALENDPINKSYSIRQGADGRYYYVLSPVEAE",glycan array binding signal (z-score),GalNAc6S(b1-4)GlcNAc,-0.775
same,glycan array binding signal (z-score),GlcA(b1-3)Gal,-0.562
same,glycan array binding signal (z-score),[1],2.85
same,glycan array binding signal (z-score),[2],-0.153
same,glycan array binding signal (z-score),[3],-0.623
same,glycan array binding signal (z-score),[4],1.91
same,glycan array binding signal (z-score),[5],-0.856
same,glycan array binding signal (z-score),[6],4.98
same,glycan array binding signal (z-score),Man(b1-4)GlcNAc,0.002
same,glycan array binding signal (z-score),[7],0.418
same,glycan array binding signal (z-score),[8],3.79
same,glycan array binding signal (z-score),[9],-0.278
same,glycan array binding signal (z-score),Neu5Ac(a2-3)Gal(b1-4)Glc,0.38
same,glycan array binding signal (z-score),[10],-0.228
same,glycan array binding signal (z-score),[11],2.19
same,glycan array binding signal (z-score),[12],-1.1
same,glycan array binding signal (z-score),[13],3.85
same,glycan array binding signal (z-score),[14],0.253
same,glycan array binding signal (z-score),[15],-0.037
same,glycan array binding signal (z-score),[16],-0.51
same,glycan array binding signal (z-score),[17],0.298
same,glycan array binding signal (z-score),[18],3.89
same,glycan array binding signal (z-score),[19],0.761
same,glycan array binding signal (z-score),[20],-0.725
same,glycan array binding signal (z-score),[21],0.473

# — the supplement of paper PMC8728848
